# Measurements published in PubChem BioAssay AID686979 (National Center for Advancing Translational Sciences (NCATS), 2013).
# Values joined by “and” are separate entries in the source; they are usually repeats but may differ in a detail not shown here. Equal entries are not always repeated. In all, about 420,000 compounds went through this assay and about 50,000 (12%) were called active. About 26% were inconclusive and are not listed. The entries come from a sample that favours actives as a whole. Unmarked numbers belong to inactive results. The call rests on the fitted dose curve; in most records, active means well fitted inhibition curve with a large enough effect; inconclusive means small, poorly fitted or top-dose-only effect; inactive means flat fitted curve, though single readings scatter.
# Experiment: qHTS for Inhibitors of human tyrosyl-DNA phosphodiesterase 1 (TDP1): qHTS in cells in presence of CPT; further: nearly all actives have a fitted effect of over 55% in size
# Details: chicken DT40 Tdp1-/-;hTDP1 cells + 20 nM CPT, ATP luminescence, 48 h; series mostly up to 46.2 µM; activity change, negative = growth inhibition: at the top concentration
# Procedure, shortened: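 Chicken DT40 Tdp1-/- cells stably complemented with human TDP1 were seeded at 400 cells/well in medium containing 20 nM camptothecin, exposed to pin-transferred compounds, and grown at 37 °C for at least 48 hr. Viability was read as ATP luminescence.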
# On the % scale 0 is the no-effect control and ±100 the full control effect; potency means the concentration at half of the fitted maximal effect.
SMILES,"activity change, negative = growth inhibition",Potency
CC(C)c1ccc(-n2c(O)c(/C=N/N3CCOCC3)c(=O)[nH]c2=S)cc1,2.61%,
O=c1c2ccccc2[nH]c(=S)n1-c1cccc(Cl)c1,0.546%,
O=C(c1ccccc1[N+](=O)[O-])N1CCC2(CC1)OCCO2,-10.9%,
CC(=O)c1c(O)c(C)c(O)c(Cc2c(O)c3c(c(C(=O)/C=C\c4ccccc4)c2O)OC(C)(C)C=C3)c1O,,13.3 µM (active)
NS(=O)(=O)c1ccc(CCNC(=O)c2ccc(Cl)c(S(=O)(=O)N3CCCCCC3)c2)cc1,,20.6 µM (active)
CC1(C)C(c2ccccc2)=NC(c2cccnc2)=[N+]1[O-],-18.6%,
Cc1ccc(Cl)cc1N1CCN(C(=O)C2CCC(CNS(=O)(=O)c3cccs3)CC2)CC1 (stereo not drawn),,20.6 µM (active)
O=C1NC(=O)C(C/C=C/c2ccccc2)C(=O)N1,-18.8%,
COC(=O)COc1cc(C)cc2oc(=O)c3c(c12)CCCC3,-6.26%,
CCC1(CC(C)c2ccccc2)C(=O)NC(=O)NC1=O (stereo not drawn),-0.717%,
CCCCC(=O)N/N=C/c1c(O)n(-c2ccccc2)c(=O)[nH]c1=O,15.6%,
CC(C)(Cc1c[nH]c2ccc(Cl)cc12)NCCOc1ccccc1OCC1CC1,,21.1 µM (active) and 6.51 µM (active)
CN1C2C=C(N(C(=O)c3ccc(Cl)cc3)c3ccccc3)CC1CC2 (stereo not drawn),-11.7%,
CCOP(=S)(OCC)C(O)CCCCCn1c(=O)c(F)cn(C2CCCO2)c1=O (stereo not drawn),-1.03%,
CC1([N+](=O)[O-])COP(=O)(Nc2ccc(F)cc2)OC1 (stereo not drawn),0.366%,
Cc1cccc(Cn2cccc(C(=O)Nc3ccc4c(c3)OCCO4)c2=O)c1,,9.2 µM (active)
CC(C)c1ccc(OCC(=O)N2CCN(C)CC2)c(Br)c1,-2.53%,
C/C=C/CC1(CC)C(=O)NC(=S)NC1=O,,inactive
CCC1(c2ccccc2)C(=O)NC(=O)N(C)C1=O (stereo not drawn),13.2%,
CC(C)C(N)C(=O)OCCOCn1cnc2c(=O)[nH]c(N)nc21 (stereo not drawn),,2.06 µM (active)

SMILES,"activity change, negative = growth inhibition",Potency
COc1cc([C@@H]2c3cc4c(cc3[C@H](OC(C)=O)[C@H]3COC(=O)[C@H]23)OCO4)cc(OC)c1OC,,0.0794 µM (active)
CN(C)CCCN=Cc1c(O)n(Cc2ccco2)c(=O)[nH]c1=O,-9.19%,
CC(Cc1cccs1)NCc1ccc(Cl)cc1 (stereo not drawn),-21%,
C1CC[C@H]([C@@]23C[C@H](C[C@H]4CCCN[C@H]42)[C@@H]2CCCCN2C3)NC1,-5.16% [at 9.04 µM],
Oc1cc2c(cc1CN1CCN(c3ccccc3)CC1)OCO2,3.27%,
Nc1ccc(C(=O)N/N=C2/CN3CCC2CC3)cc1,1.97%,
CN(C)C(=O)NC(O)C(Cl)(Cl)Cl (stereo not drawn),-0.512%,
O=C(Cc1ccccc1[N+](=O)[O-])N1CCN(Cc2ccc3c(c2)OCO3)CC1,-19.9%,
CCOC(=O)C1(Cc2ccc(Cl)cc2)CCN(C(C)CCn2cccn2)CC1 (stereo not drawn),-24.1%,
O=C(O)CCn1cc(C=C2C(=O)NC(=S)NC2=O)c(-c2cccc(Br)c2)n1,1.42%,
Cc1cc2ccccn2c1C(C[N+](=O)[O-])c1c(F)cccc1Cl (stereo not drawn),,18.4 µM (active)
CN1CCc2cc3c(cc2[C@H]1[C@@H]1OC(=O)c2c1ccc1c2OCO1)OCO3,1.03%,
O=c1[nH]c(=S)[nH]c(O)c1/C=C1\C=Nc2ccccc21,,7.31 µM (active)
CCC(=O)CC(c1ccc([N+](=O)[O-])cc1)c1c(O)c2ccccc2oc1=O (stereo not drawn),-9.51%,
O=C(NCC(c1cccnc1)N1CCN(c2ccccc2)CC1)Oc1ccccc1 (stereo not drawn),-17.7%,
O=C1C2CCN(CC2)C1(CO)CO,,2.66 µM (active)
C=CCSSCC=C,-2.1%,
COc1ccc(Br)cc1CNCCc1cccc(Cl)c1,,18.4 µM (active)
COc1c(O)ccc2c1-c1c3c(cc4c1C(C2)N(C)CC4)OCO3 (stereo not drawn),1.12%,
O=C(Nc1cccc(OC(=O)N2CCCCC2)c1)N1CCOCC1,-15.1%,

SMILES,"activity change, negative = growth inhibition",Potency
O=C(O)c1cc[c]([Sb](=[O])([OH])[OH])cc1[N+](=O)[O-],-6.27%,
COC(=O)C(O)(c1ccc(NC(=O)c2ccco2)c(OC)c1)C(F)(F)F (stereo not drawn),-6.8%,
CC(=O)Nc1ccc(C(=O)C(Cc2ccccc2)N(C)C)cc1 (stereo not drawn),-14.9%,
CCOP(=S)(OCC)SCOC(=O)NCC(=O)OC,-6.7%,
CCNc1nc2[nH]c(=O)c3c(c2s1)OC(N)=C(C#N)C3c1cccs1 (stereo not drawn),-26.8%,
Cc1cc(C)cc(C(=O)N(CCc2ccccc2)C2=CC3CCC(C2)N3C)c1 (stereo not drawn),,20.6 µM (active)
O=c1[nH]c2ccccc2n1C1CCN(C(c2ccccc2)c2nnnn2Cc2ccccc2)CC1 (stereo not drawn),,18.4 µM (active)
COc1cccc(-c2nc3ccc(N4CCN(C)CC4)cc3[nH]2)c1,-18.1%,
Cn1c(O)c(C=NCCCC(=O)O)c(=O)n(C)c1=O,2.87%,
CCOC(=O)C(O)(c1ccc(N=Cc2ccccc2O)c(C)c1)C(F)(F)F (stereo not drawn),-6.07%,
CCOC(=O)C1CN(C)CCC1=O (stereo not drawn),-17.2%,
Cn1c(O)c(C=Nc2ccc3c(c2)CCC3)c(=O)n(C)c1=O,-10.6%,
CN1CCN(/N=C/c2c[nH]c3ccccc23)CC1,5.45%,
Cc1cccc(NC(=O)OC2CN3CCC2CC3)c1 (stereo not drawn),8.88%,
CC1(C)Cc2c(C#N)c(N3CCNCC3)nc(-c3ccco3)c2CS1,,18.4 µM (active)
COc1ccc(Cn2c(O)c(/C=C3/C=CC=N3)c(=O)[nH]c2=O)cc1,,20.6 µM (active)
CC(=O)c1ccc(S(=O)(=O)N2CCN(c3nc4c(C)c(C)ccc4cc3C#N)CC2)cc1,,7.08 µM (active)
Cc1c(C(=O)O)cccc1-n1c(C)cc(/C=C2\C(=O)NC(=O)N(c3ccc4c(c3)OCO4)C2=O)c1C,22.5%,
